About 79,000 compounds went through this panel and 15% of them were active in at least one assay; those are over-represented in the sample as a whole. Activity calls are given as the source filed them. Cut-off read from the data, not from the text of the source: active = growth inhibition above about 70%; inactive = the rest.
Experiments:
[1] = NCI Yeast Anticancer Drug Screen. Data for the rad50 strain (AID 155);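 note: 0% = growth of vehicle-only cultures of the same strain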; settings: S. cerevisiae rad50 strain growth inhibition; at 50.0 µM; active compounds read high
Procedure, shortened: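 Readout: growth inhibition relative to vehicle-treated cultures. Compound exposure was carried out in a genetically defined yeast strain deficient in DNA damage repair.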

[2] = NCI Yeast Anticancer Drug Screen. Data for the mec2-1 strain (AID 157); settings: S. cerevisiae mec2-1 strain, at 50.0 µM, active compounds read high
Procedure, shortened: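 Using mec2-1 yeast: add compound, measure growth, express inhibition versus vehicle-treated cultures.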

[3] = NCI Yeast Anticancer Drug Screen. Data for the sgs1 mgt1 strain (AID 161);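 note: 0% = growth of cultures given vehicle only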; settings: S. cerevisiae sgs1 mgt1 strain, at 50.0 µM, active compounds read high
Procedure, shortened: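 Growth of a repair-deficient yeast mutant was monitored after compound treatment and expressed as inhibition relative to vehicle-treated cultures.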

[4] = NCI Yeast Anticancer Drug Screen. Data for the cln2 rad14 strain (AID 165);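 note: 0% = growth equal to vehicle treated cultures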; settings: S. cerevisiae cln2 rad14 strain, at 50.0 µM, active compounds read high
Procedure, shortened: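 Yeast strain cln2 rad14, bearing defects in cell cycle control and DNA repair, serves as the test system; values reflect growth inhibition compared with vehicle.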

[5] = NCI Yeast Anticancer Drug Screen. Data for the bub3 strain (AID 167); settings: S. cerevisiae bub3 mutant strain, at 50.0 µM, active compounds read high
Procedure, shortened: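 Readout: yeast growth inhibition, expressed relative to vehicle-only wells. The test organism is a mutant strain from a panel with lesions in DNA repair or checkpoint genes.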

[6] = NCI Yeast Anticancer Drug Screen. Data for the mlh1 rad18 strain (AID 175); settings: S. cerevisiae mlh1 rad18 strain growth inhibition; at 50.0 µM; active compounds read high
Procedure, shortened: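 Steps: expose repair-defective yeast to compound; measure growth; express inhibition against vehicle-treated controls.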

Measured: growth inhibition

COCCNC(c1ccccc1)C(O)c1ccccc1 (stereo not drawn)
inactive: [1] 6.4% | [2] -15.6% | [3] -5.15% | [4] -33% | [5] 7.5% | [6] -7.85%

NC(=O)NCCCC1NC(=S)N(c2ccccc2)C1=O (stereo not drawn)
inactive: [1] -3.35% | [2] -4.35% | [3] -3.2% | [4] -2.95% | [5] 23.9% | [6] 34%

COc1nc2c(c(O)c(C)c(=O)n2OC2OCC(OC(C)=O)C(OC(C)=O)C2OC(C)=O)c(=O)n1C (stereo not drawn)
inactive: [1] -0.15% | [2] -19.4% | [3] -30.6% | [4] -1.85% | [5] -10.3% | [6] -20.8%

Cc1cccc2c1CCC21OC(=O)c2c1cc(F)c1ccccc21 (stereo not drawn)
inactive: [1] -13.3% | [2] -15.4% | [3] -8.5% | [4] 2.55% | [5] 14.5% | [6] 4.35%

COC(=O)C1=C(C(=O)OC)SC(=C2C3=C(SC(C(=O)OC)=C(C(=O)OC)S3)c3ccccc32)S1
inactive: [1] 31.1% | [2] -2.15% | [3] 21.9% | [4] 18.9% | [5] -4.6% | [6] 21.2%

Cc1cc(=O)[nH]c2[nH][nH]c(=O)c12
inactive: [1] -12.3% | [2] -28.6% | [3] -43.6% | [4] -7.35% | [5] 2.85% | [6] -8.8%

NS(=O)(=O)c1nc(S(=O)(=O)O)c2[nH]cnc2n1
inactive: [1] 3.7% | [2] -0.35% | [3] -6.75% | [4] -4.2% | [5] -45.3% | [6] 14.2%

CC(=O)CCC(=O)C(=[N+]=[N-])S(=O)(=O)c1ccccc1
inactive: [1] -15.6% | [2] -0.2% | [3] -26.1% | [4] 2.85% | [5] -9.7% | [6] -9.2%

O=C(/C=C/c1ccccc1)CC1OC(=O)c2ccccc21 (stereo not drawn)
inactive: [1] 14.3% | [2] -15.9% | [3] 10.3% | [4] 23.1% | [5] 3.15% | [6] -20.9%

Cc1ccc(S(=O)(=O)NC(=O)C2S(=O)(=O)OCCOS2(=O)=O)cc1
inactive: [1] -2.75% | [2] 4.15% | [3] -7.1% | [4] -1.85% | [5] -11.3% | [6] -16.4%

CC1=NN(C(=O)c2ccccc2)C(=O)C1N=Nc1ccc([N+](=O)[O-])cc1 (stereo not drawn)
inactive: [1] -3.3% | [2] -5.5% | [3] -2.5% | [4] -10.8% | [5] 0% | [6] -3.35%

COc1cc(/C=N/N2CC(=O)N(c3ccccc3)CC2=O)cc(OC)c1
inactive: [1] -469% | [2] 18.1% | [3] 23.7% | [4] 7.1% | [5] 10.8% | [6] 13.1%

CC(C)(O)C12CC3CC(CC(C3)C1)C2
inactive: [1] 18.4% | [2] -6.15% | [3] 8.35% | [4] -38.2% | [5] 5.25% | [6] 0.2%

COc1ccc2c(c1)OC(C)(C)C(c1ccccc1)=C2c1ccc(OCCN2CCCC2)cc1
active: [1] 99.6% | [2] 99.8% | [3] 99.9% | [4] 99.3% | [5] 99.3% | [6] 99.7%

Clc1ccccc1-c1c2ccccc2cc2ccc3ccccc3c12
inactive: [1] -6.75% | [2] -11.6% | [3] -3.85% | [4] -39.5% | [5] 18.9% | [6] -12.4%

CN1CCN(CCCNN)CC1
inactive: [1] 2.05% | [2] -17.1% | [3] -17.6% | [4] 3.55% | [5] -70.6% | [6] -30.1%

CCCS(=O)(=O)N1CC(C)OC(C)C1 (stereo not drawn)
inactive: [1] 2.35% | [2] -16.9% | [3] 3.5% | [4] -7.1% | [5] -10.7% | [6] 3.2%

Cc1nc2nnc(N)n2nc1C
inactive: [1] 10.1% | [2] -6.15% | [3] 3.75% | [4] -22% | [5] 8.45% | [6] 4.05%

Cc1ccc(N=Nc2ccc(O)c(CN(C)C)c2)cc1
inactive: [1] -14.6% | [2] -9.15% | [3] -24.4% | [4] -39.8% | [5] 18% | [6] -17.1%

CCCCCCCCCC1=C(C#N)C(=O)OCCN1C
inactive: [1] -12.9% | [2] -2.7% | [3] 0.05% | [4] -22.1% | [5] -11.4% | [6] 3.6%

C/C(=N\NC(N)=S)c1sc(-n2nc(-c3ccccc3)cc2-c2ccccc2)nc1C
inactive: [1] 4.65% | [2] -18.2% | [3] 12.2% | [4] 0.25% | [5] 26.6% | [6] 15.7%

O=C(O)c1cc2ccccc2o1
inactive: [1] 11.6% | [2] 0.95% | [3] 16.9% | [4] 20.6% | [5] -2.6% | [6] 30%

CCOC(=O)CC(=O)c1cc(OC)c(OC)c(OC)c1
inactive: [1] 7.05% | [2] 16.8% | [3] 8.4% | [4] -75% | [5] 39.9% | [6] 20.4%

Cn1cnnc1Sc1c([N+](=O)[O-])ncn1C
inactive: [1] -3.3% | [2] -5.25% | [3] -5% | [4] 22.5% | [5] 15.6% | [6] -11.6%

CN(Cc1ccc(Cl)cc1)C(=O)Nc1ccccc1Cl
inactive: [1] 6.7% | [2] 14.7% | [3] 43.3% | [4] 7.35% | [5] 40.2% | [6] 9.95%

CCOC(=O)/C(=C\c1ccnc2ccccc12)P(=O)(OCC)OCC
inactive: [1] 11.7% | [2] 4% | [3] 15.4% | [4] 11.1% | [5] 10.3% | [6] 23.1%

COc1ccc(C2N(C(C#N)c3ccccc3OC)CCCN2C(C#N)c2ccccc2OC)c(OC)c1 (stereo not drawn)
inactive: [1] 57.1% | [2] 18.3% | [3] 30.3% | [4] 25.4% | [5] -2.55% | [6] 42%

Cc1[nH]c(=O)[nH]c(=O)c1-n1nnc2ccccc2c1=O
inactive: [1] 21.9% | [2] 12.8% | [3] 20.7% | [4] -7.05% | [5] 8.3% | [6] 6.8%

Cn1ncc2c(=S)nc[nH]c21
inactive: [1] -15.2% | [2] -4.9% | [3] -2.5% | [4] -18.2% | [5] 2.65% | [6] -13.8%

Cc1ccc(O)c(C(=O)c2ccccc2C(=O)O)c1
inactive: [1] 15% | [2] -11.9% | [3] -6.95% | [4] 44.4% | [5] 4.9% | [6] 22.4%

Cc1cc2c(=O)c(C)c[nH]c2cc1Cl
inactive: [1] -21.6% | [2] 5.2% | [3] -2.6% | [4] -46.1% | [5] -10.6% | [6] -7.55%

Nc1c(Cl)ncnc1NCCCCCCCCCCCCNc1ncnc(Cl)c1N
inactive: [1] -6.4% | [2] 1.75% | [3] 26.1% | [4] -8.95% | [5] -9.7% | [6] 1.85%

CSCCC(NC(=O)NS(=O)(=O)c1ccc(C)cc1)C(=O)O (stereo not drawn)
inactive: [1] -4.3% | [2] -16.1% | [3] -2.3% | [4] 20.2% | [5] 6.45% | [6] 9.55%

COc1cccc(-n2cnc3c(SC)ncnc32)c1
inactive: [1] 8.8% | [2] 3.9% | [3] 4.75% | [4] -27.9% | [5] 19.1% | [6] 1.6%

Oc1ccc(CN=Cc2ccccc2)cc1
inactive: [1] 0.05% | [2] 3.3% | [3] -7.05% | [4] -14.9% | [5] -15.6% | [6] -10.1%

COc1cccc(NC(=O)CC(=O)Nc2cccc(OC)c2)c1
inactive: [1] -5.05% | [2] 3.6% | [3] -8.4% | [4] -32.1% | [5] 10.1% | [6] -18.7%

Cn1cc(S(=O)(=O)NC(=O)Nc2ccc(Cl)cc2)c2ccccc21
inactive: [1] -19.4% | [2] -9.85% | [3] -1.05% | [4] 29.7% | [5] -20.1% | [6] -13.9%

CCOC(=O)C1=NNC(=O)C1
inactive: [1] 4.4% | [2] -2.95% | [3] 2.35% | [4] 9.85% | [5] -0.3% | [6] 4.75%

NC(=O)N/N=C/c1ccc(Cl)cc1Cl
inactive: [1] -3.7% | [2] -5.55% | [3] -8.25% | [4] -1.65% | [5] 4.8% | [6] -13.6%

CC(=O)Nc1cccc([N+](=O)[O-])c1
inactive: [1] 8.25% | [2] -10.3% | [3] 8.65% | [4] -7.85% | [5] -2.7% | [6] -19.6%

CN1C(C)(C)NC(=S)C1(C)C
inactive: [1] 26.9% | [2] -18.1% | [3] -5.5% | [4] 11.7% | [5] 1.65% | [6] -9.65%

CC/C(=N/NS(=O)(=O)c1ccc(C)cc1)c1ccc(O)cc1
inactive: [1] 22.7% | [2] 18.1% | [3] 7.9% | [4] 36.8% | [5] 25.5% | [6] 46.6%

CCOC(=O)c1cc2nc3ccccn3c(=O)c2cc1N
inactive: [1] -1.15% | [2] -17.5% | [3] 0.85% | [4] -36.3% | [5] -9.3% | [6] -8.45%

Reference: PubChem BioAssay (NCI)
